Measurements: PubChem BioAssay (Tox21)
Where “and” joins values, the source holds several entries; their conditions need not be identical. Equal values may be shown once. Values without a mark were called inactive. Results filed as inconclusive are left out. A call without a number means that no potency is given here. Calls of active or inactive are those of the source. Unless noted, calls follow the shape of the dose curve; as a rule, active = well fitted curve in the direction sought with a large enough effect in the repeat runs; inconclusive = weak or mixed curves; inactive = no such curve, though single readings can be large; an effect the other way counts as inactive or inconclusive.

Legend:
[1] = qHTS assay to identify small molecule agonists of the hypoxia (HIF-1) signaling pathway - cell viability counter screen (AID 1224844; calls by dose curve; also: nearly all actives have a fitted effect of over 50% in size)
Summary of the method: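 Cytotoxicity was measured in parallel with the HRE-driven beta-lactamase readout: after 17 hrs of compound exposure at 37C, HRE-bla ME-180 cells received CellTiter-Glo and luminescence was recorded 30 min later.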

[2] = qHTS assay to identify small molecule agonists of H2AX (AID 1224845; active = well fitted activation curve with a large enough effect in the signal ratio in the repeat runs, not every such curve was filed as active; the % refers to the signal ratio)
Summary of the method: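 Phospho-H2AX Ser139 measured by HTRF (ex 320 nm; em 665 and 620 nm) after 24 hr antibody incubation. Compounds, 15 concentrations, 0.76% DMSO, were applied to CHO-K1 cells for 3hr at 37C before lysis.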

[3] = qHTS assay to identify small molecule agonists of the hypoxia (HIF-1) signaling pathway (AID 1224846; active = well fitted activation curve with a large enough effect in the signal ratio in the repeat runs, not every such curve was filed as active; the % refers to the signal ratio)
Summary of the method: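 Compounds from the Tox21 10K library, dissolved in DMSO, are tested for induction of a hypoxia response element–controlled beta-lactamase reporter in ME-180 cells. Exposure lasts 17 hrs at 37C after a 5 hr settling period, followed by CCF4-AM FRET substrate.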

[4] = qHTS assay to identify small molecule agonists of H2AX - cell viability counter screen (AID 1224847; calls by dose curve; also: top concentration of the series differs between compounds; nearly all actives have a fitted effect of over 30% in size)
Summary of the method: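 We seed wild-type CHO-K1 cells overnight, treat them for 3 hr at 37C with compounds in 15-concentration series, and quantify remaining viability by CellTiter-Glo luminescence.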

[5] = qHTS assay to identify small molecule antagonists of the estrogen related receptor (ERR) signaling pathway from Tox21 library (AID 1224848); also: nearly all actives have a fitted effect of over 50% in size
Summary of the method: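 ERR cell line, 2,000 cells/well. 6 h settle, then compound (DMSO) added; 18 h at 37 C; ONE-Glo luminescence after 30 min RT.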

[6] = qHTS assay to identify small molecule agonists of the estrogen related receptor (ERR) signaling pathway from Tox21 library (AID 1224849; calls by dose curve; also: nearly all actives have a fitted effect of over 15% in size)
Summary of the method: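 Cells carrying the ERR reporter were plated and allowed to settle for 6 h, exposed to library compounds for 18 h at 37 C, then lysed with ONE-Glo and luminescence measured.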

[7] = qHTS RealTime-Glo MT Cell Viability Assay in HepG2 cells - 24 hour (AID 1224867); also: nearly all actives have a fitted effect of over 50% in size
Summary of the method: (§1)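 HepG2 suspension premixed with RealTime-Glo reagents is plated at 600 cells per well and left 5 h at 37 C/5% CO2. Compounds in DMSO then go in, and bioluminescence reflecting viable cell number is recorded over 40 h.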

[8] = qHTS RealTime-Glo MT Cell Viability Assay in HEK293 cells - 32 hour (AID 1224868); also: top concentration of the series differs between compounds; nearly all actives have a fitted effect of over 50% in size
Summary of the method: (§2)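 Reads taken at 0, 8, 16, 24, 32 and 40 h from the same wells. HEK293 cells (600/well) carried RealTime-Glo reagents from seeding, with compound added after a 5 h settle at 37 C.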

[9] = A CellTox Green Cytotoxicity Assay to monitor cytotoxicity in HEK293 cells - 0 hour (AID 1224869); also: nearly all actives have a fitted effect of over 50% in size
Summary of the method: (§3)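 Cells (HEK293, 600/well) and dye reagent are dispensed together. After 5 h at 37 C, 23 nL compound is pinned in. Plates stay at 37 C for 40 h with fluorescence read at 0h, 8h, 16h, 24h, 32h and 40h.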

[10] = qHTS RealTime-Glo MT Cell Viability Assay in HepG2 cells - 40 hour (AID 1224870); also: nearly all actives have a fitted effect of over 50% in size
Summary of the method: (§4)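 Real-time viability: cells seeded at 600 per well together with NanoLuc and cell-permeant prosubstrate, compounds added after 5 h incubation. Luminescence tracked at 0, 8, 16, 24, 32 and 40 h of exposure.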

[11] = A CellTox Green Cytotoxicity Assay to monitor cytotoxicity in HEK293 cells - 40 hour (AID 1224871); also: nearly all actives have a fitted effect of over 45% in size
Summary of the method: as §3

[12] = qHTS RealTime-Glo MT Cell Viability Assay in HEK293 cells - 16 hour (AID 1224872)
Summary of the method: as §2

[13] = qHTS RealTime-Glo MT Cell Viability Assay in HEK293 cells - 40 hour (AID 1224874); conditions: RealTime-Glo luminescence; max response: active compounds read low; also: nearly all actives have a fitted effect of over 50% in size
Summary of the method: (§5)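 Real-time viability in HEK293: signal arises when living cells convert a prosubstrate for NanoLuc in the medium, so luminescence tracks viable cell number. Compound (23 nL, DMSO) added 5 h post-seeding; kinetic reads at 0–40 h, 37 C.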

[14] = A CellTox Green Cytotoxicity Assay to monitor cytotoxicity in HEK293 cells - 24 hour (AID 1224875); also: series mostly up to about 77 µM; nearly all actives have a fitted effect of over 45% in size
Summary of the method: as §3

[15] = A CellTox Green Cytotoxicity Assay to monitor cytotoxicity in HepG2 cells - 16 hour (AID 1224876); also: nearly all actives have a fitted effect of over 45% in size
Summary of the method: (§6)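 Cells and non-lytic dye reagent are dispensed together (600 HepG2 cells/well) and incubated 5 h before DMSO compound transfer. Kinetic fluorescence is then recorded in the same wells during 40 h at 37 C.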

[16] = qHTS RealTime-Glo MT Cell Viability Assay in HepG2 cells - 32 hour (AID 1224877); also: nearly all actives have a fitted effect of over 55% in size
Summary of the method: as §1

[17] = A CellTox Green Cytotoxicity Assay to monitor cytotoxicity in HepG2 cells - 24 hour (AID 1224878); also: nearly all actives have a fitted effect of over 45% in size
Summary of the method: as §6

[18] = A CellTox Green Cytotoxicity Assay to monitor cytotoxicity in HepG2 cells - 40 hour (AID 1224879); also: nearly all actives have a fitted effect of over 40% in size
Summary of the method: as §6

[19] = qHTS RealTime-Glo MT Cell Viability Assay in HEK293 cells - 0 hour (AID 1224880)
Summary of the method: as §5

[20] = qHTS RealTime-Glo MT Cell Viability Assay in HepG2 cells - 8 hour (AID 1224873); also: nearly all actives have a fitted effect of over 55% in size; also: potency is read from the fitted curve at half-maximal effect
Summary of the method: as §4

For `O=C(O)CCCCCCCCC(=O)O`, the outcome [1] was “inactive”, the outcome [2] was “inactive” and the outcome [3] was “inactive”. For the same compound, the outcome [4] was “inactive”, the outcome [5] was “inactive” and the outcome [6] was “inactive”. For the same compound, the Potency [7] was “inactive”, the Potency [8] was “inactive” and the outcome [9] was “inactive”. For the same compound, the outcome [10] was “inactive”, the Potency [11] was “inactive” and the Potency [12] was “inactive”. The max response [13] was 1.05% and 1.59%, the Potency [14] was “inactive” and the outcome [15] was “inactive”. For the same compound, the outcome [16] was “inactive”, the Potency [17] was “inactive” and the Potency [18] was “inactive”. The outcome [19] was “inactive”.
In the case of `C=CC(=O)OCCC(=O)O`, the outcome [1] is reported as “inactive”, the outcome [2] is reported as “inactive” and the outcome [3] is reported as “inactive”. The outcome [4] was “inactive”, the outcome [5] was “inactive” and the outcome [6] was “inactive”. For the same compound, the Potency [7] was “inactive”, the Potency [8] was “inactive” and the outcome [9] was “inactive”. For the same compound, the Potency [11] was “inactive”, the Potency [12] was “inactive” and the Potency [20] was “inactive”. The max response [13] was -1.71% and -0.811%, the Potency [14] was “inactive” and the outcome [15] was “inactive”. For the same compound, the outcome [16] was “inactive”, the Potency [17] was “inactive” and the Potency [18] was “inactive”. The outcome [19] was “inactive”.
In the case of `O=S(=O)(O)c1ccccc1`, the outcome [1] is reported as “inactive”, the outcome [2] is reported as “inactive” and the outcome [3] is reported as “inactive”. For the same compound, the outcome [4] was “inactive”, the outcome [5] was “inactive” and the outcome [6] was “inactive”. For the same compound, the Potency [8] was “inactive”, the outcome [9] was “inactive” and the Potency [11] was “inactive”. The Potency [12] was “inactive”, the max response [13] was 0.0472% and -6.62% and the Potency [14] was “inactive”. For the same compound, the outcome [16] was “inactive”, the Potency [17] was “inactive” and the Potency [18] was “inactive”. The outcome [19] was “inactive”.
For `O=C(O)Cn1c(=O)n(Cc2ccc(Br)cc2F)c(=O)c2ccc(Cl)cc21`, the outcome [1] was “inactive”, the outcome [2] was “inactive” and the outcome [3] was “inactive”. For the same compound, the outcome [4] was “inactive”, the outcome [5] was “inactive” and the outcome [6] was “inactive”. The outcome [9] was “inactive”, the outcome [10] was “inactive” and the Potency [11] was “inactive”. The Potency [12] was “inactive”, the Potency [20] was 21.9 µM (active) and 8.49 µM (active) and the Potency [14] was “inactive”. For the same compound, the Potency [17] was “inactive”, the Potency [18] was “inactive” and the outcome [19] was “inactive”.
For `C=C(C)CNCC`, the outcome [1] was “inactive”, the outcome [2] was “inactive” and the outcome [3] was “inactive”. For the same compound, the outcome [4] was “inactive”, the outcome [5] was “inactive” and the outcome [6] was “inactive”. For the same compound, the Potency [8] was “inactive”, the outcome [9] was “inactive” and the outcome [10] was “inactive”. The Potency [11] was “inactive”, the Potency [12] was “inactive” and the Potency [14] was “inactive”. For the same compound, the outcome [15] was “inactive”, the outcome [16] was “inactive” and the Potency [17] was “inactive”. The Potency [18] was “inactive” and the outcome [19] was “inactive”.
With `Cc1ccc(S(=O)(=O)N=C=O)cc1` the outcome [1] was “inactive”, the outcome [2] was “inactive” and the outcome [3] was “inactive”. The outcome [4] was “inactive”, the outcome [5] was “inactive” and the outcome [6] was “inactive”. The Potency [7] was “inactive”, the Potency [8] was “inactive” and the outcome [9] was “inactive”. The outcome [10] was “inactive”, the Potency [11] was “inactive” and the Potency [12] was “inactive”. The Potency [20] was “inactive”, the Potency [14] was “inactive” and the outcome [16] was “inactive”. For the same compound, the Potency [17] was “inactive”, the Potency [18] was “inactive” and the outcome [19] was “inactive”.
With `CC(C)=CCl` the outcome [1] was “inactive”, the outcome [2] was “inactive” and the outcome [3] was “inactive”. For the same compound, the outcome [4] was “inactive”, the Potency [7] was “inactive” and the Potency [8] was “inactive”. The outcome [9] was “inactive”, the outcome [10] was “inactive” and the Potency [11] was “inactive”. The Potency [12] was “inactive”, the Potency [20] was “inactive” and the max response [13] was 8.16% and 2.09%. The Potency [14] was “inactive”, the outcome [15] was “inactive” and the outcome [16] was “inactive”. The Potency [17] was “inactive”, the Potency [18] was “inactive” and the outcome [19] was “inactive”.
In the case of `Cc1ccc([N+](=O)[O-])cc1S(=O)(=O)O`, the outcome [1] is reported as “inactive”, the outcome [2] is reported as “inactive” and the outcome [3] is reported as “inactive”. For the same compound, the outcome [4] was “inactive”, the outcome [5] was “inactive” and the outcome [6] was “inactive”. The Potency [7] was “inactive”, the Potency [8] was “inactive” and the outcome [9] was “inactive”. For the same compound, the outcome [10] was “inactive”, the Potency [11] was “inactive” and the Potency [12] was “inactive”. For the same compound, the max response [13] was 6.39% and 7.52%, the Potency [14] was “inactive” and the outcome [16] was “inactive”. The Potency [17] was “inactive”, the Potency [18] was “inactive” and the outcome [19] was “inactive”.
